proKLK7 act – proKLK7 (human) activation, primary screen. actives 0.9% (n = 370,000). activation, % at 7 µM. purified proKLK7, EDANS-DABCYL substrate fluorescence; 100% is mature enzyme control, 0% vehicle;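 active = activation above the mean of all tested compounds plus 3 SD, computed per campaign excluding outliers beyond control limits, cut at about 13% in these data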
ADAM10 inh – inhibits human ADAM10; inhibition, % at 7 µM; O14672; recombinant ADAM10, EDANS/DABCYL FRET peptide cleavage, 3 h; AID 720582; actives 0.62% (n = 370,000);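 active = inhibition above a per-campaign cutoff equal to the mean of compounds falling between control-based bounds plus 3 SD, cut at about 20% in these data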;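 also: 0% = DMSO wells while the 100% control is not disclosed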
GRIN3A LBD mod – modulates the human NR3A ligand-binding domain; Tm shift relative to glycine control, % at 25 µM; actives 2.5% (n = 340,000); NR3A LBD differential scanning fluorimetry, Tm shift; 0% = protein alone, 100% = glycine-bound protein; AID 1259313;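 active = melting temperature shift of at least 10% of the positive control shift, at one fixed dose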
rCAG binder – r(CAG) repeat RNA binding; AID 651821; inhibition, % at 3 µM; actives 1.3% (n = 370,000); TO-PRO-1 dye displacement fluorescence;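 active = inhibition above the plate cutoff, the mean of all test compounds on that plate plus 3 SD, cut at about 35% in these data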;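 also: 0% = DMSO alone and 100% = 100 µM mitoxantrone as full dye displacement; higher means more dye released from RNA so lower well fluorescence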
AHR act – activators of human aryl hydrocarbon receptor; AID 2796; activation, % at 5 µM; AHR-responsive luciferase reporter cells, luminescence; actives 2.5% (n = 320,000); in the data active = activation above about 47%;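 also: 0% = vehicle wells and 100% = reference agonist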
Target sequence (P35869 whole entry, looked up): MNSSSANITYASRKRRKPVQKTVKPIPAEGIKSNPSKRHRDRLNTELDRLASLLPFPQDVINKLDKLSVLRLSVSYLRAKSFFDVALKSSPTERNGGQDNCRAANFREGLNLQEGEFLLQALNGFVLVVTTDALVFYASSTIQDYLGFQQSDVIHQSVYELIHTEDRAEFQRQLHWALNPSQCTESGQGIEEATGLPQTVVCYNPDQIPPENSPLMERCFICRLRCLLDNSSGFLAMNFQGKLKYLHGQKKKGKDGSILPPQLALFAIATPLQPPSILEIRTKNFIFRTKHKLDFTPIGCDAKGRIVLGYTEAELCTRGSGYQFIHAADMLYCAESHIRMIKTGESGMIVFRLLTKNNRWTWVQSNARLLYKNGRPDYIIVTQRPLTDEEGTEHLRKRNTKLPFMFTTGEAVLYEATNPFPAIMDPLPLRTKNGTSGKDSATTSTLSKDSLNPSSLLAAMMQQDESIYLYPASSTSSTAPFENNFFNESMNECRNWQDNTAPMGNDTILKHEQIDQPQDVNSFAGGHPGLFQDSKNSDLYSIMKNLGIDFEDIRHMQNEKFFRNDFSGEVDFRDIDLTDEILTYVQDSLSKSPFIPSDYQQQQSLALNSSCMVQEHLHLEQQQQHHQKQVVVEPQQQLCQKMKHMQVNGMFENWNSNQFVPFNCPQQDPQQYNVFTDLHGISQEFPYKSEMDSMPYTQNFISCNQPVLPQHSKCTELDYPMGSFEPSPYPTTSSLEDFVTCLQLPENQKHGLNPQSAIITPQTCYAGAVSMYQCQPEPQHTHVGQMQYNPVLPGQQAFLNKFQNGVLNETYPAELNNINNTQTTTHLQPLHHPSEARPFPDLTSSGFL
ADAM17 inh – ADAM17 inhibition, QFRET primary screen. actives 0.83% (n = 370,000). recombinant ADAM17, EDANS/DABCYL FRET peptide cleavage. inhibition, % at 6.95 µM. AID 720648. P78536;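 active = inhibition above the mean of compounds lying between control limits plus 3 SD, set per campaign, cut at about 8.5% in these data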;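 also: 0% = DMSO-only wells as the low control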
rCAG binder conf – r(CAG) RNA repeat binding, confirmation. shares compounds with rCAG binder. TO-PRO-1 dye displacement fluorescence. inhibition, % at 3 µM. actives 70% (n = 4,300);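 active = inhibition above a per-plate cutoff, the mean inhibition of sample wells plus 3 SD, cut at about 35% in these data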;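 also: loss of TO-PRO-1 fluorescence as compound displaces dye from 1x1 AA loop RNA; 0% = DMSO only wells and 100% = 100 µM mitoxantrone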
dCAG dye counter – counter-screen for rCAG RNA binders: DNA CAG dye complex inhibitors. shares compounds with rCAG binder. d(CAG) DNA oligo TO-PRO-1 dye displacement, fluorescence. inhibition, % at 3 µM. actives 94% (n = 4,300). AID 652068;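 active = inhibition above its plate's cutoff, the mean test-well inhibition plus 3 SD, cut at about 4.8% in these data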;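 also: 0% = DNA dye mix with DMSO and 100% = 100 µM mitoxantrone; hits displace the dye from DNA and so lower well fluorescence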
DNA CAG DR – DNA CAG dye complex inhibition, dose response counter-screen; shares compounds with rCAG binder; DNA CAG/GTC duplex TO-PRO-1 dye displacement fluorescence; IC50, µM; actives 20% (n = 250); in the data active = IC50 below about 10 µM
An asterisk follows results filed as active; · = no result given. Rows were chosen to be rich in hits. Some 7% of all compounds tested hit in one or more screens of this group.

SMILES	proKLK7 act	ADAM10 inh	GRIN3A LBD mod	rCAG binder	AHR act	ADAM17 inh	rCAG binder conf	dCAG dye counter	others
Cc1ccc(C2c3[nH]c4ccccc4c3C[C@H]3C(=O)N(c4ccccc4C(=O)N4CCC(C(=O)O)CC4)C(=O)N23)cc1 (stereo not given in full)	1.8	-20.5	-1.9	32.1	9.4	-3.3	·	·
Cc1ccc(S(=O)(=O)N2[C@@H](c3cccc(Cl)c3)C(C(=O)O)=CC[C@H]2c2cccc(Cl)c2)cc1	0.6	12.3	-13.4	8.7	1.2	0.4	·	·
C[C@H]1[C@H](NC(=O)c2cccc(C(F)(F)F)c2)CC[C@@]23CCCN2C(=O)CCC[C@@H]13	·	1.9	·	·	·	0.4	·	·
O=S(=O)(Nc1nc2ccc(S(=O)(=O)N3CCCCC3)cc2s1)c1ccccc1	0.7	5.5	1.5	71.6*	0.5	-1.3	64.7*	28.3*
CCc1ccc([C@@H]2CC=C(C(=O)O)[C@H](c3ccc(Cl)cc3)N2S(=O)(=O)c2ccc(C)cc2)cc1	-0.8	8.1	-9.9	83.2*	-3.4	5.3	84.8*	54.3*
O=[N+]([O-])c1ccc(O)c(/C=N/NC(=S)Nc2ccc(Cl)cc2Cl)c1	-0.1	-2.0	3.6	45.8*	11.0	-0.1	88.9*	64.2*
N#C/C(=N\Nc1ccc(Cl)cc1)C(=O)c1ccsc1	-1.0	11.3	9.4	47.2*	12.4	-4.0	40.0*	8.1*
Cc1cc(C=C2C(=O)c3ccccc3C2=O)c(C)n1-c1cccc(C(=O)O)c1	-0.4	4.1	1.4	56.5*	1.8	2.0	50.8*	14.6*
CCN1C(=O)/C(=C2\SC(=S)N(NC(=O)c3ccccc3O)C2=O)c2ccccc21	-0.5	-22.9	13.7*	76.5*	7.6	-11.8	86.3*	57.8*
O=C(CCCOC(=O)c1cccnc1Cl)c1ccc(Br)cc1	-1.0	-6.0	3.0	-0.6	0.2	-0.2	·	·
CC1OC2CC(=O)OC2C2=C1C(=O)c1c(O)cccc1C2=O (stereo not given)	1.8	-15.9	·	3.6	·	-3.2	·	·
C(=N/Nc1nccs1)/c1cccnc1	-0.6	-0.3	3.5	2.2	12.5	0.3	·	·
CC(=O)Nc1ccc(C(/C=C/c2ccccc2)Cc2ccccc2)cc1 (stereo not given)	-0.4	16.1	·	7.2	·	5.5	·	·
COc1ccc(OC)c(CN2C(=O)CSCC2(C)c2nnnn2C2CCCC2)c1 (stereo not given)	0.0	0.7	·	0.5	·	-1.9	·	·
CC1(C)Cc2cccc(OCC(=O)OCC(=O)Nc3cccc(S(N)(=O)=O)c3)c2O1	-0.3	7.7	-0.7	1.6	-0.2	1.9	·	·
Cc1ccc(NC(=S)C2=C(O)c3ccccc3N(C)S2(=O)=O)cc1	-0.4	-4.9	0.3	58.6*	13.4	-1.6	34.9*	8.7*
Cc1ccc(-c2csc(NC(=O)CCCc3cccs3)n2)cc1	-0.1	2.6	-2.9	2.1	12.4	-1.0	·	·
COc1ccc(/C=C2\CCC(C3CCCC3)C2=O)c(OC)c1 (stereo not given)	-0.3	0.0	2.8	-1.0	14.1	-0.8	·	·
CCc1ccc2c(CN3CCN(Cc4ccccc4)CC3)cc(=O)oc2c1	0.6	-1.8	-0.2	-5.5	1.8	5.5	·	·
O=C(CSc1nnc(-c2ccccn2)n1-c1ccc(Cl)cc1)Nc1ccc(S(=O)(=O)Nc2nccs2)cc1	0.2	6.7	·	73.6*	·	4.1	75.4*	39.2*
O=C(O)CCCc1ccc2ccc3cccc4ccc1c2c34	1.4	-321.4	0.6	46.6*	1.2	-158.2	27.1	7.5*
Cc1cc(NS(=O)(=O)c2ccc(NC(=O)/C=C/c3c(F)cccc3Cl)cc2)nc(C)n1	0.2	5.3	-5.1	43.1*	-2.6	-0.7	29.6	8.7*
COc1cc2c(cc1NC(=S)Nc1ccccc1C)oc1ccccc12	-3.9	-410.1	0.2	4.4	18.6	-140.7	·	·
CCOC(=O)[C@]12CCCC3=C1N(CCC3)C(=O)[C@@H](CC(=O)NCc1ccc(C)o1)C2	0.1	1.4	·	-1.1	·	0.8	·	·
Clc1ccc2c(c1)-c1ccccc1C1=NCCN12	-0.3	-172.2	·	7.3	·	-37.2	·	·
SMILES	proKLK7 act	ADAM10 inh	GRIN3A LBD mod	rCAG binder	AHR act	ADAM17 inh	rCAG binder conf	dCAG dye counter	others
CCC(Sc1nc(-c2ccccc2)c(C#N)c(=O)[nH]1)C(=O)Nc1nnc(C)s1 (stereo not given)	0.9	-5.4	-10.5	43.9*	3.7	-2.5	42.6*	11.9*
O=C(O)c1ccccc1-c1ccccc1C(=O)Nc1ccc(-c2nc3cc(Cl)ccc3o2)cc1	2.0	-44.7	-2.3	71.1*	22.4	-24.6	84.7*	53.6*
COc1ccc(CN(C)C(C#Cc2ccccc2)Cc2ccccc2)c(OC)c1 (stereo not given)	-0.3	-4.1	·	1.4	·	0.0	·	·
CC(C)CN1CN2Cc3cc(F)ccc3C2CS1(=O)=O (stereo not given)	-0.4	-4.6	·	1.6	·	-1.4	·	·
Cc1ccc(-c2cc(C(=O)Nc3ccc(S(=O)(=O)Nc4onc(C)c4C)cc3)[nH]n2)c(O)c1	0.0	0.9	-4.2	84.4*	1.6	-1.2	78.3*	44.3*
COc1cc(C(=O)Nc2ccncc2)cc(OC)c1OC	0.1	-1.1	0.5	-0.6	5.4	0.4	·	·
Cc1ccc(-c2nc3c(Cl)cc(C(F)(F)F)cn3c2Cc2ccccc2)cc1	-0.5	-7.3	·	11.8	·	-0.1	·	·
CCCCC[C@@H]1C=C(C(=O)O)[C@H](c2ccc(Cl)c(Cl)c2)N1S(=O)(=O)c1ccc(C)cc1	0.0	9.3	-3.4	85.1*	0.1	0.1	86.8*	52.9*
Cc1ccc(NC(=O)[C@@H]2CC(=O)O[C@@H]2c2ccccc2)cc1C	0.1	-2.8	·	-0.1	·	-2.9	·	·
CCCCOC1(c2ccccc2)OC(=O)c2ccccc21 (stereo not given)	-0.1	-2.2	-0.5	-4.2	0.2	-2.7	·	·
Cc1cc2oc(C(=O)Nc3ccc(S(=O)(=O)Nc4nccs4)cc3)cc(=O)c2cc1Cl	-0.1	5.1	17.4*	77.5*	5.2	-1.4	86.6*	47.6*
O=C(O)c1ccccc1-c1ccccc1C(=O)Nc1ccc2oc(=O)c3ccccc3c2c1	-1.9	-37.8	·	50.5*	·	-8.6	50.6*	14.3*
COc1ccc(S[C@]2(C(=O)N(C)C)CC(=O)N(C(=O)c3ccccc3)[C@@H]2c2ccc(OC)cc2)cc1	0.5	0.1	·	5.8	·	2.8	·	·

Screens deposited in PubChem by several laboratories.
